According to PubChem BioAssay (NCI):
About 83,000 compounds went through this panel and 20% of them were active in at least one assay; those are over-represented in the sample as a whole.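 Treatment: one concentration, 48 hours, 96-well format. Scoring: percent growth, with anything below 10 considered active.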 A number with no mark means an inactive call. Calls of active or inactive are those of the source.

system: NCI-H460 lung; assay: NCI-60 one-dose screen, 48 h (100 = growth as untreated, 0 = no growth, -100 = all killed); settings: 10 µM

SMILES | growth
COc1ccc(C(C)C=O)cc1 (centres undefined) | 108%
CCCNc1ccc(C2=NCCCN2)cc1 | 103%
CC1(C)/C(=C\CO)C2CCC1C2 (centres undefined) | 115%
CCC(=O)Oc1ccc(OC)cc1 | 104%
CCOC(=O)C/C(C)=N\O | 106%
CCCCN(CCCC)CCCO | 109%
O=C(Nc1ccccc1C(=O)NCC1CC1)c1cccs1 | 105%
CC(=O)Nc1ccc(NC(C)=O)c2c1C(=O)c1ccccc1C2=O | 102%
O=C(N/N=C\c1cc(Br)cc(Br)c1O)N/N=C/c1cc(Br)cc(Br)c1O | 69.8%
O=C(O)c1ccc(S(=O)(=O)O)cc1 | 109%
CCOC(=O)/C(C#N)=C/c1cccc(C)c1 | 103%
O=C(Nc1ccccc1)OCCc1ccccc1 | 103%
COCCCNC(=O)c1nnn2c1nc(N)c1cc(Cl)ccc12 | 102%
NC(CSC(c1ccccc1)(c1ccccc1)c1ccccc1)C(=O)O (centres undefined) | 13.6%
OCc1cccc2ccccc12 | 112%
CN(C)c1ccc(C(c2ccc(O)cc2)c2ccc(N(C)C)cc2)cc1 | 98.6%
COc1cc2c(cc1OC)[C@H](C(=O)O)[C@@H](c1ccc(OC(C)C)c(OC)c1)N(C)C2=O | 105%
NC(C(=O)O)c1ccc([N+](=O)[O-])cc1 (centres undefined) | 108%
Cc1ccc(Cl)cc1NC(=O)N(C)CCO | 108%
CCC/C=C(\C)C(C)(C#N)C(=O)OCC (centres undefined) | 108%

SMILES | growth
COc1cc(/C=C/C(=O)c2ccccc2)cc(OC)c1OC | 70.7%
O=C1c2ccccc2C(=O)c2c1ccc(C(=O)O)c2[N+](=O)[O-] | 109%
CC1=CC(C)(C)NC(=S)N1c1ccc(S(=O)(=O)O)c2cccc(S(=O)(=O)O)c12 | 110%
COC(=O)Nc1nc2ccc(C(=O)c3ccc(F)cc3)cc2[nH]1 | 6% (active)
C=CC(=O)OCCCCCCCC | 102%
O=[N+]([O-])c1ccc(Cl)c(S(=O)(=O)O)c1 | 108%
CN(C)C(C)(C)CC(C)(C)C | 108%
N#CC(=Nc1cccc(F)c1)C1=C(O)c2ccccc2C1=O | 102%
Cc1c(O)cnc2nn(-c3ccccc3)c(=N)n12 | 103%
O=c1[nH]n(-c2ccccc2)c(=O)cc1Cl | 109%
O=C(NCO)c1ccccc1 | 105%
COc1cc(CCN=Cc2ccccc2O)c([N+](=O)[O-])cc1OC | 108%
CC[N+](C)(CC)CCO | 105%
COc1cc(C(N)=O)cc(OC)c1OC | 111%
COC(=O)CCCCC1=CCC2C(=O)C=C(O)C2C1 (centres undefined) | 105%
CC(C)(C)n1nc(C2CC2)c(Br)c1NC(=O)c1ccccc1F | 102%
C=CCNc1nnc(C)s1 | 115%
COc1cc(/C=N\Nc2ccccc2)ccc1OC(=O)c1ccccc1 | 44.2%
COC(=O)c1ccc(NC(=O)CCl)cc1 | 47.5%
